Compounds with a hit are over-represented: about 3.5% of the library has one in this group of screens.
TEAD-YAP block = TEAD-YAP interaction inhibition; AID 1259422; inhibition, % at 9.12 µM; HEK-TIYL cells, TEAD-Gal4/YAP UAS-luciferase luminescence; 1.4% of 640,000 active; in the data active means inhibition above about 32%
MITF primary = inhibitors of human MITF | AlphaScreen MITF homodimerization, bead proximity signal | inhibition, % at 2.6 µM | 0.91% of 650,000 active | AID 1259374 | O75030; in the data active means inhibition above about 50%
GPR151 activ = activates the human receptor GPR151; Q8TDV0; PathHunter beta-arrestin GPR151 cells, luminescence; activation, % at 11.2 µM; 1% of 650,000 active; AID 1508602; in the data active means activation above about 4.9%
FBW7 activator = activators of human E3 ligase FBW7; AlphaScreen FBW7–phospho-cyclin E peptide binding, activator screen; Q969H0; 0.13% of 650,000 active; normalized activity (activation), % at 26.1 µM; AID 1259310; in the data active means normalized activity above about 1.9%;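 further: purified mutant Fbw7 with reduced substrate affinity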
GPR151 conf act = human GPR151 activation, confirmation screen. 6,700 tested, under 10 active. shares compounds with GPR151 activ. GPR151 PathHunter beta-arrestin cells, luminescence, 90 min; % of EA-reagent control over plate median. AID 1508609. activation, % at 11.2 µM;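 active means mean percent activation across replicates above the confirmation screen cutoff of 4.91%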
GPR119 counter = activates human GPR119 in a GPR151 counter-screen. shares compounds with GPR151 activ. GPR119 PathHunter beta-arrestin cells, luminescence, 90 min; 0 = compound-well median, 100 = enzyme-acceptor control. activation, % at 11.2 µM. 0.3% of 6,700 active. AID 1508611;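 active means mean percent activation in the counterscreen above 29.09%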;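 further: counterscreen on off-target GPR119 to flag nonselective hits from the GPR151 activator screen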
Target sequence (Q8TDV5 whole entry, looked up): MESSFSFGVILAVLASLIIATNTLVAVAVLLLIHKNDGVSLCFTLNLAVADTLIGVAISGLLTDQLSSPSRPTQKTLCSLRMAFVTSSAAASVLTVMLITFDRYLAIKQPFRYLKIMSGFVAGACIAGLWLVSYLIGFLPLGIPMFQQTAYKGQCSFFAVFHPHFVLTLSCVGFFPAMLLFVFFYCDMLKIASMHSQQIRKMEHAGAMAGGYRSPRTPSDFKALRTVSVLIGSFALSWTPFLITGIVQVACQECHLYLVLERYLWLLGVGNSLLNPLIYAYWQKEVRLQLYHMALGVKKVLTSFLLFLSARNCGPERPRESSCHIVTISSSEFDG
Large screens that a line does not name were inactive (follow-up assays come after a bar, where shown); ! = not active in a repeat.

CC1CN(CCOCCOc2c(Cl)cccc2Cl)CC(C)O1 (stereo not given)	GPR151 activ 8.4 | GPR151 conf act inactive | GPR119 counter inactive
COc1ccc(NC(=O)CSc2nc3ccccc3c(=O)n2CCCC(=O)NCc2ccccc2)c(OC)c1	GPR151 activ 7.5 | GPR151 conf act inactive | GPR119 counter inactive
CC(C)C(=O)Nc1ccc(NC(=O)c2ccccc2Cl)nc1	GPR151 activ 6.9 | GPR151 conf act inactive | GPR119 counter inactive
COc1ccccc1C1C=C(c2ccc(I)cc2)Nc2ncnn21 (stereo not given)	GPR151 activ 7.4 | GPR151 conf act inactive | GPR119 counter inactive
N#Cc1sc2ncc3c(c2c1N)CCCC3	GPR151 activ 9.7 | GPR151 conf act inactive | GPR119 counter inactive
CCCc1noc(-c2cc(-c3ccncc3)nc3ccccc23)n1	none
CCOc1ccccc1Nc1ccc(C(=O)N2CCCC2)cn1	GPR151 activ 8.7 | GPR151 conf act inactive | GPR119 counter inactive
Cc1c(Cl)cccc1NC(=O)CC(NCCCN(C)C)C(=O)O (stereo not given)	none
Cc1cccc(-n2ncc3c(N4CCC(C(N)=O)CC4)ncnc32)c1	none
COC(=O)c1ccc(/C=N/NC(=O)c2cc(-c3cccs3)[nH]n2)cc1	GPR151 activ 7.4 | GPR151 conf act inactive | GPR119 counter inactive
O=C1/C(=C\N2CCCC2)c2ccccc2C(=O)N1c1ccccc1	GPR151 activ 5.0 | GPR151 conf act inactive | GPR119 counter inactive
COc1ccc(CN2CCNC(=O)C2CC(=O)NCCc2cscn2)cc1OC (stereo not given)	none
Cc1cc(-n2c(SCC(=O)NCCc3ccccc3)nc3n[nH]c(C)c3c2=N)ccc1Cl	none
O=C(O)c1ccccc1Nc1nc(N2CCOCC2)nc(N2CCOCC2)n1	GPR151 activ 9.0 | GPR151 conf act inactive | GPR119 counter inactive
O=C(CN1CCC(C(=O)c2ccc(F)cc2)CC1)NCc1ccc(F)cc1	none
CN1CCN(C(=O)c2ccc(-c3nc(NCc4cccc(C(F)(F)F)c4)c4ncn(Cc5ccc(C(F)(F)F)cc5)c4n3)cc2)CC1	GPR151 activ 11 | GPR151 conf act inactive | GPR119 counter inactive
COc1cccc(N2CC(C(=O)NCCc3ccsc3)CC2=O)c1 (stereo not given)	GPR151 activ 5.5 | GPR151 conf act inactive | GPR119 counter inactive
CCOc1cc(C=O)ccc1OCCCCN1CCCCC1	none
CCOC(=O)c1nnn(-c2nonc2N)c1CN(CC)c1ccccc1	none
O=C1NCN(c2ccccc2)C12CCN(CCCC(c1ccc(F)cc1)c1ccc(F)cc1)CC2	GPR151 activ 7.2! | GPR151 conf act inactive | GPR119 counter inactive
CSc1ncc(CN2CCN(CC(C)(C)C)C(CCO)C2)cn1 (stereo not given)	GPR151 activ 5.8 | GPR151 conf act inactive | GPR119 counter inactive
Nc1sc(-c2ccccc2)cc1C(=O)N/N=C/c1cccs1	GPR151 activ 8.4 | GPR151 conf act inactive | GPR119 counter inactive
Nc1ncc(Br)cc1S(=O)(=O)NC1CCCCCCC1	GPR151 activ 7.3 | GPR151 conf act inactive | GPR119 counter inactive
COc1ccc(C=O)cc1OC(=O)c1cccc2ccccc12	GPR151 activ 10 | GPR151 conf act inactive | GPR119 counter inactive
O=C(NCCC1=CCCCC1)c1cc(S(=O)(=O)NCCc2ccccc2)ccc1F	GPR151 activ 9.7 | GPR151 conf act inactive | GPR119 counter inactive
CCN1/C(=C/c2cc[n+](C)cc2)C=Cc2cc(OC)ccc21	none
Cc1cc([N+](=O)[O-])ccc1-c1ccc(C(=O)NC(C)(C)C)o1	GPR151 activ 7.7 | GPR151 conf act inactive | GPR119 counter inactive
N#CCOc1ccc(C2NC(=O)c3ccccc3N2)cc1 (stereo not given)	none
COc1ccc(C(C)(C)C)cc1NC(=O)COn1nnc2ccc(C(F)(F)F)cc21	GPR151 activ 5.1 | GPR151 conf act inactive | GPR119 counter inactive
CCN1CCN(c2ncnc3sc(C(=O)Nc4cnc5ccccc5c4)c(C)c23)CC1	GPR151 activ 5.3 | GPR151 conf act inactive | GPR119 counter inactive
CN(C)C(=O)c1nc2ccc(Cl)cn2c1CNCCc1cnn(-c2ccccc2)c1	none
Cc1ccc(N2CC(NC(=O)Nc3nccs3)CC2=O)cc1 (stereo not given)	none
Cc1ccc(SCC(=O)O/N=C(\N)c2cccc([N+](=O)[O-])c2)cc1	GPR151 activ 5.2 | GPR151 conf act inactive | GPR119 counter inactive
COc1ccc(C(=O)/C=C/Nc2cccc([N+](=O)[O-])c2)cc1OC	GPR151 activ 8.7! | GPR151 conf act inactive | GPR119 counter inactive
COc1cccc(CN2C(=O)C3C(C(=O)Nc4cccc(C)c4)C4C=CC3(O4)C2C(=O)NC2CCCCC2C)c1 (stereo not given)	GPR151 activ 5.5 | GPR151 conf act inactive | GPR119 counter inactive
Cc1c(N2C(=O)CS/C2=N\N=C2/C(=O)Nc3ccccc32)c(=O)n(-c2ccccc2)n1C	none
COc1ccccc1CNC(=O)c1cnn2c(C)c(Cc3ccc(F)cc3)c(C)nc12	none
O=C1N(Cc2cccnc2)C[C@@H]2C[C@@H](c3ccc(Oc4ncccn4)cc3)N3CCC[C@@]123	none
CC(=O)c1cccc(-c2nc(Nc3ccc(N4CCOCC4)cc3)c3[nH]cnc3n2)c1	none
O=C(NCCc1ccc(F)cc1)c1ccc([N+](=O)[O-])cc1Cl	GPR151 activ 11 | GPR151 conf act inactive | GPR119 counter inactive
Cc1cc2c(c(=O)o1)C(c1ccc(OCC(N)=O)cc1)C(C#N)=C(N)O2 (stereo not given)	none
NC(=O)c1ccccc1NC(=O)C1c2ccccc2Oc2ccccc21	none
Cc1n[nH]c(C)c1CCC(=O)N/N=C/c1ccc(Cl)cc1	GPR151 activ 6.0 | GPR151 conf act inactive | GPR119 counter inactive
COc1ccc(NC(=O)CCCCCn2c(SCC(=O)Nc3ccccc3OC)nc3ccsc3c2=O)cc1	none
CC(=O)Nc1cccc(-c2cnc3ccc(NC4CCOCC4)nn23)c1	GPR151 activ 4.9 | GPR151 conf act inactive | GPR119 counter inactive
COC(=O)/C=C1\S/C(=N\N=C\c2ccc(Cl)cc2)NC1=O	none
COc1ccc(C(=O)NC(c2ccco2)c2cc(Cl)c3cccnc3c2O)cc1 (stereo not given)	none
CC(=O)N1CCc2cc(C(=O)CN3CC(C)CC(C)C3)ccc21 (stereo not given)	GPR151 activ 6.2 | GPR151 conf act inactive | GPR119 counter inactive
CCCn1nnnc1NC(=O)c1ccc(OCC)c(Cl)c1	none
COc1cccc(-c2csc(N3CCN(CC(=O)c4ccc(C)cc4)CC3)n2)c1	none
CCOC(=O)C(=O)Nc1nnc(-c2ccccc2)s1	none
Cc1ccc(-c2nc3ccccc3c(=O)n2NC(=O)c2ccco2)cc1C	GPR151 activ 5.4 | GPR151 conf act inactive | GPR119 counter inactive
COc1ccc(C2C(C#N)=C(N)N(c3ccccc3)C3=C2C(=O)CCC3)cc1OC (stereo not given)	none
O=C(CCCCCN1C(=O)c2cccc([N+](=O)[O-])c2C1=O)Nc1ccc(F)cc1	none
Cc1cc(C)n(C(=O)COc2ccccc2[N+](=O)[O-])n1	GPR151 activ 5.4 | GPR151 conf act inactive | GPR119 counter inactive
CCCN1C(=O)/C(=C/c2ccc(O)c(OC)c2)SC1=S	GPR151 activ 5.1 | GPR151 conf act inactive | GPR119 counter inactive

Compound activity (PubChem BioAssay)
